Compound activity as filed in PubChem BioAssay.
Shiga toxin inh: A qHTS for Small Molecule Inhibitors of Shiga Toxin | 9.2% of 290,000 active | AID 2315, 2010 | Vero cells, Shiga toxin protein synthesis inhibition reporter | inhibition, % at 38.7 µM; in the data active means inhibition mostly above about 28%, no sharp cut-off; inactive means mostly below about 43%
Pf growth 96h: Primary qHTS for delayed death inhibitors of the malarial parasite plastid, 96 hour incubation; AID 504834, 2011; 6.9% of 320,000 active; P. falciparum luciferase reporter growth, 96 h; Potency, µM (top dose mostly 28.7 µM), most hits filed as inhibitors
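Readout is luminescence from an integrated firefly luciferase in P. falciparum. Red cells, 2% hematocrit and 0.05% parasitemia final, were cultured with compound through two parasite generations (96 hours) at 37 C, 5% CO2.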
Cycloheximide cs: Cycloheximide Counterscreen for Small Molecule Inhibitors of Shiga Toxin. cell reporter, cycloheximide protein synthesis inhibition counterscreen. max response, %. 12% of 300,000 active. AID 2314, 2010; in the data active means max response mostly above about 13%, no sharp cut-off; inactive means mostly below about 14%; further: read at 38.3 µM for the half of the compounds with a filed dose
Pf growth 48h: Primary qHTS for delayed death inhibitors of the malarial parasite plastid, 48 hour incubation. P. falciparum luciferase growth in erythrocytes, 48 h. Potency, µM (doses to about 28.7 µM), actives largely listed as inhibitors. 5.9% of 310,000 active
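Read-out is firefly luciferase luminescence from an integrated reporter in P. falciparum, so falling signal marks reduced parasite growth. Infected erythrocytes were at 2% hematocrit and 0.1% parasitemia (final) in Albumax-supplemented RPMI 1640.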
HCMV antiviral: qHTS Assay for inhibitors of the human cytomegalovirus (HCMV); HFF cells, HCMV-luciferase reporter, 72 h; active compounds read low; activity change, negative = inhibition, % at 57.5 µM; 4.5% of 410,000 active; in the data active means activity change below about -60%; inconclusive means no clear call, values can overlap the other calls; inactive means above about -39%
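Compounds were evaluated in HFFs infected with an HCMV luciferase reporter virus (MOI 1 PFU/cell). Luciferase in lysates collected 72 h post infection served as the replication measure.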
Numbers stand for hits. The list is not random: actives were taken first. Their share in the collection is about 20%. Unless noted, the call rests on the fitted dose curve; in most records, active means well fitted inhibition curve with a large enough effect; inconclusive means small, poorly fitted or top-dose-only effect, or another doubt; inactive means no such curve, though single readings can be large or run the other way.

Results for CC(C)C(NC(=O)c1ccc(F)cc1)C(=O)N1CCN(c2ccccn2)CC1 (configuration not stated) ?
HCMV antiviral: inactive

How did O=C(Nc1ccc2snnc2c1)N1CCCCC1 do in these assays?
Shiga toxin inh: inactive; Pf growth 96h: inactive; Cycloheximide cs: 19.4; Pf growth 48h: inactive; HCMV antiviral: inactive

What do the screens show for `O=C(c1ccc(Cl)cc1)N1CCN(c2ccc([N+](=O)[O-])c(NCc3cccnc3)c2)CC1`?
HCMV antiviral: inactive

Results for COc1cccc(/C=C/C(=O)OCC(=O)NCc2ccco2)c1 ?
Shiga toxin inh: inactive; Pf growth 96h: inactive; Cycloheximide cs: inactive; Pf growth 48h: inactive; HCMV antiviral: inactive

How did COc1ccc(OC)c(C2=NOC(C(=O)NCc3cccs3)C2)c1 (configuration not stated) do in these assays?
Shiga toxin inh: inactive; Pf growth 96h: 0.37µM; Cycloheximide cs: inactive; Pf growth 48h: inactive; HCMV antiviral: inactive

How did O=C(Nc1ccccc1)c1ccc(-c2ccccc2C(F)(F)F)o1 do in these assays?
Shiga toxin inh: 73.0; Pf growth 96h: inconclusive; Cycloheximide cs: 46.0; Pf growth 48h: inconclusive; HCMV antiviral: inactive

Results for Cc1cc(C)c(NC(=O)CNC(=O)COC(=O)CNC(=O)c2ccc(Cl)cc2Cl)c(C)c1 ?
Pf growth 96h: inactive; Pf growth 48h: inactive; HCMV antiviral: inactive

What do the screens show for `O=C(CSc1nc2cccnc2n1Cc1ccccc1)NC1CCCCC1`?
Shiga toxin inh: inactive; Pf growth 96h: inconclusive; Cycloheximide cs: inactive; Pf growth 48h: 10µM; HCMV antiviral: inactive

Results for CN(C)S(=O)(=O)c1ccc(Cl)c(NC(=O)CNC2(C)CCS(=O)(=O)C2)c1 (configuration not stated) ?
HCMV antiviral: inactive

What do the screens show for `O=C(CN1C(=O)S/C(=C\C=C\c2ccccc2)C1=O)Nc1cccc(O)c1`?
Shiga toxin inh: 38; Pf growth 96h: inactive; Cycloheximide cs: 34; Pf growth 48h: inconclusive; HCMV antiviral: inactive

What do the screens show for `O=C1CC(N(CCc2ccccc2)C(=S)Nc2ccccc2)C(=O)N1c1ccccc1` (configuration not stated)?
Shiga toxin inh: inactive; Pf growth 96h: 3.29µM; Cycloheximide cs: inactive; Pf growth 48h: inconclusive; HCMV antiviral: inactive

What do the screens show for `O=[N+]([O-])c1ccc(S(=O)(=O)NN=CCCc2ccccc2)cc1`?
HCMV antiviral: inactive

How did COc1cccc(NC(=O)[C@H](CC(C)C)NC(=O)[C@@H]2Cc3ccccc3CN2)c1 do in these assays?
Shiga toxin inh: inactive; Pf growth 96h: inconclusive; Cycloheximide cs: inactive; Pf growth 48h: inconclusive; HCMV antiviral: inactive

How did O=C(CCSc1ccccc1)NCCN1CCOCC1 do in these assays?
Shiga toxin inh: inactive; Cycloheximide cs: inactive; Pf growth 48h: inactive; HCMV antiviral: inactive

Results for COc1ccc(C(=O)Nn2c(SCc3cccc([N+](=O)[O-])c3)nc3ccccc3c2=O)cc1 ?
Shiga toxin inh: 113.7; Pf growth 96h: inconclusive; Cycloheximide cs: 60.6; Pf growth 48h: inactive; HCMV antiviral: -70.5

What do the screens show for `Cc1ccc2[nH]c(SCC(=O)N3CCOCC3)nc2c1C`?
Shiga toxin inh: 98; Pf growth 96h: inactive; Cycloheximide cs: 52; Pf growth 48h: inactive; HCMV antiviral: inactive

What do the screens show for `CC(C)c1ccc(CNc2ccc([N+](=O)[O-])cn2)cc1`?
Shiga toxin inh: 74; Pf growth 96h: inactive; Cycloheximide cs: 55; Pf growth 48h: inactive; HCMV antiviral: inactive

What do the screens show for `Cc1ccccc1Cc1c(C)nc2nc(SCC(=O)NCCc3ccc(Cl)cc3)nn2c1C`?
HCMV antiviral: inactive

How did COc1ccccc1S(=O)(=O)N1CCn2cccc2C1C (configuration not stated) do in these assays?
Pf growth 96h: inconclusive; Pf growth 48h: inactive; HCMV antiviral: inactive

Results for COc1c2c(cc3oc(=O)ccc13)OC(C)(C)C=C2 ?
Shiga toxin inh: 40; Pf growth 96h: 0.0047µM; Cycloheximide cs: 20; Pf growth 48h: inactive; HCMV antiviral: inactive

Results for Cc1ccccc1NC(=O)c1ocnc1C ?
Shiga toxin inh: inactive; Pf growth 96h: inactive; Cycloheximide cs: inactive; Pf growth 48h: inactive; HCMV antiviral: inactive

What do the screens show for `OC(CN1CCCCCC1)CN(c1ccccc1)c1ccccc1` (configuration not stated)?
Shiga toxin inh: inactive; Pf growth 96h: inactive; Cycloheximide cs: inactive; Pf growth 48h: inconclusive; HCMV antiviral: inactive

Results for Cc1ccccc1NS(=O)(=O)c1cc(C(=O)NCCC2=CCCCC2)ccc1Cl ?
Shiga toxin inh: inactive; Pf growth 96h: inconclusive; Cycloheximide cs: inactive; Pf growth 48h: inconclusive; HCMV antiviral: inconclusive

How did NC(=O)CSc1nnc(-c2ccccc2F)n1C1CC1 do in these assays?
Shiga toxin inh: inactive; Pf growth 96h: inactive; Cycloheximide cs: inactive; Pf growth 48h: inactive; HCMV antiviral: inactive

What do the screens show for `Clc1ccccc1Cc1noc(CN2CCN(Cc3ccccn3)CC2)n1`?
Shiga toxin inh: inactive; Pf growth 96h: inconclusive; Cycloheximide cs: inactive; Pf growth 48h: inactive; HCMV antiviral: inactive

What do the screens show for `COC(=O)[C@@]12C[C@@H](CC(=O)NCc3cccc(C(F)(F)F)c3)C(=O)N(Cc3cccc4ccccc34)C1=CCC(C)(C)C2`?
HCMV antiviral: inactive

How did Cc1nn(-c2ccc(N3CCOCC3)nn2)c(C)c1CCC(=O)Nc1ccccc1 do in these assays?
Shiga toxin inh: inactive; Pf growth 96h: inactive; Cycloheximide cs: 26; Pf growth 48h: inactive; HCMV antiviral: inactive

What do the screens show for `CCN1C(=O)CSC1=Nc1ccc(C(=O)O)cc1`?
Pf growth 96h: inconclusive; Cycloheximide cs: inactive; Pf growth 48h: inconclusive; HCMV antiviral: inactive

Results for Cc1c(/C=N/O)c2ccccn2c1C=O ?
Shiga toxin inh: inactive; Pf growth 96h: inactive; Cycloheximide cs: inactive; Pf growth 48h: inactive; HCMV antiviral: inactive

Results for COc1ccccc1NC(=O)CC(=O)CSc1nnc(-c2ccc(C)cc2)n1C ?
Shiga toxin inh: inactive; Pf growth 96h: inactive; Cycloheximide cs: inactive; Pf growth 48h: 12µM; HCMV antiviral: inactive

How did COc1ccc(NC(=O)c2ccc(NC3=NC4CS(=O)(=O)CC4S3)cc2)cc1 (configuration not stated) do in these assays?
Shiga toxin inh: inactive; Pf growth 96h: 10.4µM; Cycloheximide cs: inactive; Pf growth 48h: inactive; HCMV antiviral: inactive

How did Cc1cccc(C(=O)Oc2c(Br)cc(Br)cc2/C=N/NC(=O)c2ccncc2)c1 do in these assays?
Shiga toxin inh: inactive; Pf growth 96h: inactive; Cycloheximide cs: inactive; Pf growth 48h: inactive; HCMV antiviral: -71
